Inconclusive results are not listed. Active and inactive are the calls of the source. The call rests on the fitted dose curve; in most records, active means well fitted cell-killing curve with a large enough effect; inconclusive means small, poorly fitted or top-dose-only effect; inactive means flat fitted curve, though single readings scatter. Where a SMILES comes first, the peptide text is derived from it. [ ]: non-standard residue; d: D form. pGlu = O=C1CC[C@@H](C(=O)O)N1
Assay: qHTS of pediatric cancer cell lines to identify multiple opportunities for drug repurposing: Primary screen for BT-37 cells (AID 1347094);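 further: plate controls were DMSO for no effect and bortezomib for full effect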
Conditions: BT-37 viability, CellTiter-Glo luminescence, 48 h; series mostly up to 57.3 µM; activity change, negative = cytotoxic: at the top concentration
Outline: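 Viability was measured as metabolically active cells after 48 hours of treatment, read by CellTiter-Glo luminescence. Compounds were tested at multiple final concentrations, giving concentration-response curves.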

| Compound | activity change, negative = cytotoxic |
| --- | --- |
| Cc1ccc(C(C)OC(=O)C2(C)CCC(C(=O)O)C2(C)C)cc1 (stereo not given) | 15.2% (inactive) |
| Cc1cc(O)c2c(O)c3c(O)cccc3cc2c1 | 6.57% (inactive) |
| O=C(CCCl)NCc1ccccc1 | 4.54% (inactive) |
| CCCCCCn1c(=O)c2c(ncn2C)n(C)c1=O | 3.22% (inactive) |
| O=c1[nH]c2ccccc2c(=O)n1CCCl | 3.72% (inactive) |
| CCc1cccc2c(CCO)c[nH]c12 | 13.5% (inactive) |
| C#CC(C)(CC)OC(=O)c1ccccc1C(=O)O (stereo not given) | 4.98% (inactive) |
| C[N+]1(CC2COC(c3ccccc3)(c3ccccc3)O2)CCCCC1 (stereo not given) | -8.08% [at 20.1 µM] (inactive) |
| [O-][n+]1cccc(/C(Cl)=N/OC[C@@H](O)CN2CCCCC2)c1 | 13.2% (inactive) |
| C[C@H]1C[C@H]2[C@@H]3CCC4=CC(=O)C=C[C@]4(C)[C@H]3C(=O)C[C@]2(C)[C@@]1(O)C(=O)CO | 1.02% (inactive) |
| CCNC(=O)[C@@H]1CCCN1C(=O)[C@H](CCCN=C(N)N)NC(=O)[C@H](CC(C)C)NC(=O)CNC(=O)[C@H](Cc1ccc(O)cc1)NC(=O)[C@H](CO)NC(=O)[C@H](Cc1c[nH]c2ccccc12)NC(=O)[C@H](Cc1cnc[nH]1)NC(=O)[C@@H]1CCC(=O)N1 ([pGlu]HWSYGLRP-NHEt) | 14.9% (inactive) |
| CC(=O)N[C@@H](CO)C(=O)N[C@@H](CC(=O)O)C(=O)N[C@@H](CCCCN)C(=O)N1CCC[C@H]1C(=O)O (Ac-SDKP-OH) | 4.95% (inactive) |
| CCCCN(CCN(CCCC)C(=O)N1CCOCC1)C(=O)N1CCOCC1 | -0.36% (inactive) |
| Cc1cc(CCCOc2c(C)cc(-c3noc(C(F)(F)F)n3)cc2C)on1 | -4.85% (inactive) |
| Nc1ccc(C(=O)N2CC3CC(CN(Cc4ccccc4)C3)C2)cc1 | 1.73% (inactive) |
